High-throughput results (PubChem)
The entries come from a sample that favours hits as a whole.
FECH inh: blocks human mitochondrial ferrochelatase activity; calls only at 10 µM (by protocol); purified FECH, Ni-mesoporphyrin absorbance 550 nm; actives 3.3% (n = 20,000); AID 1671448; P22830;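 active = enzyme reaction rate more than 3 SD below the solvent-only control wells on the same plate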;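 note: lower slope than DMSO wells means FECH inhibition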
Target sequence (P22830 whole entry, looked up): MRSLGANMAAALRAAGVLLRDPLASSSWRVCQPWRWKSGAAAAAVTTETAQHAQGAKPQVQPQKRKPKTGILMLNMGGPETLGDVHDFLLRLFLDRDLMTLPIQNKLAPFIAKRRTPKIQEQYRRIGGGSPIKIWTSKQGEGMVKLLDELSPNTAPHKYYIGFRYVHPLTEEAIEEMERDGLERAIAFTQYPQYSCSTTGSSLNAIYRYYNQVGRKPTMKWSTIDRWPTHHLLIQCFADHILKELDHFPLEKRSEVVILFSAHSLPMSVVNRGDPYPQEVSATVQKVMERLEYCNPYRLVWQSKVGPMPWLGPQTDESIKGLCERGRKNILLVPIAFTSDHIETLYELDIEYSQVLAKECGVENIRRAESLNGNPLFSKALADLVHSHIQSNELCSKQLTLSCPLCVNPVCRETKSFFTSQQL
Calls only.

For CCN1C(=O)C2(c3ccccc31)C(C(=O)Nc1cc(C)cc(C)c1)CC1CSCN12 (stereo not given) the results were FECH inh inactive.
`O=C(NC1CCCCC1)c1nc[nH]c1C(=O)N1CCC(Cc2ccccc2)CC1` gave FECH inh inactive.
Screening O=C(Nc1ccc(Br)cc1F)N1CCN(Cc2nc3cccnc3n2-c2ccc(F)cc2)CC1 returned FECH inh inactive.
`COc1ccc(Nc2cc(C)nc(Nc3ccc(NC(=O)c4cc(Cl)ccc4OC)cc3)n2)cc1` gave FECH inh inactive.
Screening O=C(CN1CCN(Cc2ccc(F)cc2Cl)S1(=O)=O)NCc1ccccc1 returned FECH inh active.
Screening Cc1cccc(-c2cc(N3CCN(S(=O)(=O)c4ccc(CC(C)C)cc4)CC3)ncn2)c1 returned FECH inh active.
For Cc1noc(C)c1C(=O)N1CC[C@@H](c2ccc3ccccc3c2)[C@H](O)C1 the results were FECH inh inactive.
CCOC(=O)c1cc2ccsc2n1CC(=O)N(CC)c1cccc(C)c1 was read as FECH inh inactive.
Screening CC1CCCCN1Cc1cc(=O)n2[nH]c(-c3ccc(C(C)(C)C)cc3)nc2n1 (stereo not given) returned FECH inh inactive.
For CCOc1ccccc1NCc1cc(=O)n2[nH]c(NCc3ccccc3)nc2n1 the results were FECH inh inactive.
`O=C(CN1CCCN(Cc2cccc(Cl)c2)S1(=O)=O)Nc1ccccc1` gave FECH inh inactive.
Cc1ccc(NC(=O)CN2CCCN(Cc3ccc(Cl)cc3)S2(=O)=O)c(C)c1 was read as FECH inh inactive.
For N[C@@H]1c2ccccc2C2(CCN(C(=O)CCn3cc(Cl)cn3)CC2)[C@H]1O the results were FECH inh inactive.
`O=c1c(Nc2ccccc2F)c(-c2ccc3c(c2)CCCC3)c1=O` gave FECH inh active.
For Cc1ccc(C)c(NC(=O)CN2CCN(Cc3ccccc3C)S2(=O)=O)c1 the results were FECH inh inactive.
CCOC(=O)N1CCC(N2CCN(c3nc4cc(C)ccc4o3)CC2)CC1 was read as FECH inh inactive.
`O=C(c1ccc(-c2cn[nH]c2)nc1)N1CCCN(C2CCCCC2)CC1` gave FECH inh inactive.
For CCCN(c1nc2nc(C)cc(C)n2n1)S(=O)(=O)c1ccccc1 the results were FECH inh inactive.
`COc1ccc(Nc2nc(NCCO)nc3c2cnn3-c2ccccc2)cc1` gave FECH inh inactive.
For CCCCN(C)C(=O)C1CCN(c2ccc(-c3cccs3)nn2)CC1 the results were FECH inh inactive.
For Cc1cccc(C2=NC3(CCN(C(=O)Cc4nc(C)sc4C)CC3)C(=O)N2)c1 the results were FECH inh inactive.
`O=C(NC(c1ccccc1)c1ccccc1)c1nc[nH]c1C(=O)NCc1ccccn1` gave FECH inh active.
Screening Cc1ccc(S(=O)(=O)NCc2nc3cccnc3n2C2CC2)cc1C returned FECH inh inactive.
`Cc1cc(C)cc(NC(=O)NCCc2nc3cccnc3n2C2CCCCC2)c1` gave FECH inh inactive.
`COc1ccc(N2CCCS2(=O)=O)cc1NC(=O)c1ccccc1OC` gave FECH inh inactive.
Screening CCCNc1nc(Nc2ccc(OC)cc2)c2cnn(-c3ccccc3)c2n1 returned FECH inh active.
For COc1cccc(-c2cc(N3CCN(S(=O)(=O)c4c(C)noc4C)CC3)ncn2)c1 the results were FECH inh active.
`CCCSc1ncc(CN2CCN(C)C(=O)C2C)cn1` (stereo not given) gave FECH inh inactive.
CCS(=O)(=O)N1CCN(c2cc(-c3ccc(C)cc3)ncn2)CC1 was read as FECH inh inactive.
CCN(CCNC(=O)C1CCCN(c2ncnc3c2nc2n3CCCCC2)C1)Cc1ccccc1 (stereo not given) was read as FECH inh inactive.
Screening Cc1nccn1CC(C)NCC1CCN(C2CCCC2)CC1 (stereo not given) returned FECH inh inactive.
For COCCN(Cc1cccs1)C(=O)[C@H](N)c1ccccc1 the results were FECH inh inactive.
For COc1ccc(NC(=O)CN2CCN(Cc3ccc(C)cc3)S2(=O)=O)cc1 the results were FECH inh inactive.
Screening Cc1nc2ncnn2c(Sc2ccc(NC(=O)Nc3cccc(Br)c3)cc2)c1C returned FECH inh inactive.
For Cc1cc(NC(=O)COc2ccc(C(C)C)cc2)n(-c2ncnc3c2cnn3-c2cccc(C)c2C)n1 the results were FECH inh active.
Screening Cc1cccc(OCC(=O)Nc2cc(C)nn2-c2ncnc3c2cnn3-c2cccc(C)c2C)c1 returned FECH inh inactive.
COc1ccc(OCc2nc(C(=O)N3CC4(C)CN(C)CC(C)(C3)C4)co2)cc1 was read as FECH inh active.
`Cc1ccc(S(=O)(=O)N(Cc2ccccc2C)c2nc3nc(C)cc(C)n3n2)cc1` gave FECH inh active.
For COc1ccc(NCc2cc(=O)n3[nH]c(NCc4ccccc4Cl)nc3n2)cc1 the results were FECH inh inactive.
Cc1onc(-c2ccccc2Cl)c1C(=O)NCc1n[nH]c2c1CCC2 was read as FECH inh inactive.
`CCOc1ccc(Nc2nc(N3CCCC3)nc3c2cnn3-c2ccccc2)cc1` gave FECH inh inactive.
